The record followed here is PubChem BioAssay AID449764 (Southern Research Specialized Biocontainment Screening …, 2010).

About 1,700 (74%) of roughly 2,300 compounds were called active. No rule for the calls is given here. The set was probably picked from earlier hits. Some of the results follow. Entries with a potency or affinity are not part of this list.

The nature of this test: Mycobacterium tuberculosis H37Rv growth inhibition, no glycerol, confirmatory dose response (AID 449764).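 Also: growth read after 7 days of incubation.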 The conditions noted are these: series mostly up to 100 µM; inhibition: at the top concentration.
`Cc1c(O)c(=O)n(-c2ccccc2)n1C`: the “inhibition” value is -11.3% (inactive).
In the case of `O=C(OCC(=O)C12CC3CC(CC(C3)C1)C2)c1ccc(O)cc1O` it was -5.85% (inactive); in that of `CC(=O)NC1C(c2nc3ccccc3s2)=C(c2ccccc2)C(=O)N1c1ccc(C)cc1` (stereo not drawn), -15.8% (inactive); in that of `CCc1ccc(N=CC23c4ccccc4C(c4ccccc42)C2C(=O)N(c4ccc(OC)cc4)C(=O)C23)cc1` (stereo not drawn), -0.01% (inactive).
The result for `COc1ccc(NCc2n[nH]nc2-c2ccccc2)cc1Cl` reads -3.72% (inactive); that for `C=CCSc1n[nH]c(-c2ccc(OCCCC)cc2)n1`, 10.5% (inactive).
Consider `O=C(O)C1CC=CCC1C(=O)NNc1ccccc1` (stereo not drawn), for which the “inhibition” value was -1.55% (inactive).
In the case of `CCOP(=O)(OCC)/C(=C/N1CCCCC1)NC(=O)c1ccccc1` it was 0.96% (inactive); in that of `CCOc1cc(C(=O)OCc2ccc(C(=O)OC)o2)cc(Br)c1OC`, 0.05% (inactive).
In the case of `Cc1nc2cc(C(F)(F)F)ccc2n1C1CCN(Cc2nnnn2Cc2ccc3c(c2)OCO3)CC1` it was 1.25% (inactive); in that of `Cc1ccc(NC2Sc3ccccc3NC2=O)cc1Cl` (stereo not drawn), -0.25% (inactive).
In the case of `Cc1nc2sccn2c1-c1nc(-c2cc3ccccc3o2)cs1` it was 10.1% (inactive); in that of `Cc1ccc(-c2nnc(NCc3nc4ccccc4[nH]3)c3ccccc23)cc1S(=O)(=O)N1CCCCC1`, 5.89% (inactive); in that of `Cn1ccnc1C(O)c1cc(C(C)(C)C)c(O)c(C(C)(C)C)c1` (stereo not drawn), -3.4% (inactive).
On to `O=C(N/N=C/c1c(F)c(F)c(F)c(F)c1F)c1cccc(S(=O)(=O)N2CCOCC2)c1`, for which the “inhibition” value was -10.6% (inactive).
With `COc1ccc(NC(=O)c2oc3ccc(S(=O)(=O)N4CCOCC4)cc3c2C)cc1`, the “inhibition” value is 10% (inactive).
As to `CC(C)(C)c1ccc(C2C3=C(CCCC3=O)NC3=C2C(=O)c2ccccc23)cc1` (stereo not drawn), the “inhibition” value was 8.47% (inactive).
The result for `CC(C(=O)NC(=O)NC1CCCCC1)N(C)CC(=O)Nc1ccc(F)c(F)c1F` (stereo not drawn) reads 10.7% (inactive).
In the case of `Cc1ccccc1C(=O)Nc1ccc(-c2nc3ccc(C(=O)c4ccccc4)cc3[nH]2)cc1` it was -1.44% (inactive); in that of `ClC1=C(Cl)C(Cl)=C(Cl)C1=C/C=C/c1ccccc1`, 5.26% (inactive).
Turning to `CC(C)c1ccc2[nH]c(O)c(N=NC(=O)c3ccc(CSc4nncn4C)cc3)c2c1`, the “inhibition” value was -6.98% (inactive).
The result for `CCOc1ccc(NC(=O)CSc2cn[nH]n2)cc1` reads 2.67% (inactive).
In the case of `COC(=O)c1ccc(CSc2nc3cc(Cl)ccc3o2)cc1`, the “inhibition” value was -0.73% (inactive).
As for `CCOC(=O)c1ccc(N=C2SC(C(=O)Nc3ccc(C(=O)O)cc3)CC(=O)N2Cc2cccs2)cc1` (stereo not drawn), the “inhibition” value is 5.41% (inactive).
In the case of `CCC(C)Nc1nc2c(C)cccn2c(=O)c1C=Nc1ccc(OC)cc1` (stereo not drawn) it was -9.31% (inactive).
In the case of `COc1ccc(NC2(c3ccc(Cl)cc3)C(=O)c3ccccc3C2=O)cc1` it was -3.05% (inactive); in that of `COc1ccc(C(=O)NNc2ccccc2)cc1OC`, 5.15% (inactive); in that of `CC(C)C(=O)Nc1cccc(-c2nc3ccccc3c(=O)o2)c1`, 15.6% (inactive).
Turning to `Cn1c(=O)c2cc(NCc3ccccc3)nnc2n(C)c1=O`, the “inhibition” value was -9.62% (inactive).
On to `Cc1ccc(C(=O)N2N=C(CC(C)C)CC2(O)C(F)(F)F)o1` (stereo not drawn), for which the “inhibition” value is -6.72% (inactive).
The result for `CCOc1ccc(C2=Nc3ccc(Br)cc3C(c3ccc(N4CCOCC4)cc3)=NN2)cc1` reads 7.94% (inactive); that for `CCOc1ccc(N2CCc3c(C)nc(SC)nc32)cc1`, 11.8% (inactive); that for `Cc1nc(Nc2ccc(Cl)c(Cl)c2)sc1C(=O)Nc1ccccc1`, 19.2% (inactive).
In the case of `Cc1ccc(NC(=O)c2ccc(CSc3nnc(C)s3)cc2)c(C)c1` it was -1.32% (inactive); in that of `CCCCN(CC)c1nc(N)c2c(N)nc(OCC)cc2c1C#N`, 0.66% (inactive).
In the case of `CC(C)C[C@H]1C(=O)N2CCC[C@H]2[C@]2(O)O[C@](NC(=O)C3C=C4c5cccc6[nH]c(Br)c(c56)C[C@H]4N(C)C3)(C(C)C)C(=O)N12` (stereo partly drawn) it was 15% (inactive); in that of `O=C1N/C(=N\N=C\c2ccccn2)SC1Cc1cccc(SC(F)F)c1` (stereo not drawn), -11.1% (inactive).
As for `CCc1ccc(CCOc2ccc(CC3SC(=O)NC3=O)cc2)nc1` (stereo not drawn), the “inhibition” value was -2.88% (inactive).
In the case of `FC(F)(F)c1ccc(N2CCOCC2)c(Nc2nc3ccccc3n3cnnc23)c1` it was -1.54% (inactive).
In the case of `CSc1cc(-c2ccncc2)nc(-c2ccc(Cl)cc2)c1` it was 16.4% (inactive).
In the case of `CCCCN(CCCC)c1nc(-c2ccncc2)nc2ccccc12` it was -1.44% (inactive).
In the case of `O/N=C/c1ccc2ccccc2c1`, the “inhibition” value is 1.44% (inactive).
The result for `Cc1ccc2c(c1)C(c1ccc(N3CCOCC3)cc1)=NNC(c1cccs1)=N2` reads 0.25% (inactive); that for `CCc1ccc(/C=C/C(=O)c2cc(Br)ccc(=O)c2O)cc1`, -19.1% (inactive).
The result for `Cc1ccccc1-n1c(O)c(C=Nc2ccc3c(c2)OCO3)c(=O)[nH]c1=O` reads 0.43% (inactive); that for `C=CCc1c(C)nc2ccc(C(=O)OCC)cc2c1Cl`, 10.8% (inactive).
As for `CCn1c(SCC(=O)Nc2ccc3c(c2)oc2ccccc23)nnc1-c1ccc(N)cc1`, the “inhibition” value was 4.98% (inactive).
Take `O=S(=O)(c1ccc(Oc2ccc3oc4ccccc4c3c2)nc1)N1CCCC1`: the “inhibition” value is -0.11% (inactive).
For `COc1ccc(-c2cc(O)cc(O)c2)cc1`, the “inhibition” value was -6.99% (inactive).
In the case of `CCCCOC1CC(c2ccc(OCc3ccc(OC)cc3)c(OC)c2)N(C)O1` (stereo not drawn) it was 7.75% (inactive).
The result for `CCCCCCOc1ccc(/C=C/C(=O)N2CCOCC2)cc1OC` reads 3.43% (inactive); that for `O=[N+]([O-])/C=C/c1cn(Cc2ccccc2)c2ccccc12`, 16.7% (inactive).
`Oc1ccc(/C=N/n2c3ccccc3c3ccccc32)cc1`: the “inhibition” value was 8.46% (inactive).
In the case of `Fc1cc(F)cc(Nc2nc(Cl)nc(NC3CCCC3)n2)c1` it was -2.21% (inactive).
In the case of `Cc1ccc(Nc2nc(N)c([N+](=O)[O-])c(N3CCCC(C)C3)n2)cc1C` (stereo not drawn), the “inhibition” value was 10.2% (inactive).
The result for `COc1ccc(NC(=O)ON=C2c3ccccc3-c3ccccc32)cc1` reads 5.91% (inactive).
The result for `COc1ccc(N/C(=C2\CCCC2=O)C2CCCCC2)cc1` reads 8.32% (inactive); that for `CC(C)(C)c1ccc(-c2nc3[nH]c(=O)cc(NC(=O)c4ccco4)n3n2)cc1`, -2.11% (inactive); that for `Cc1ccccc1C(=O)Nc1ccccc1C(=O)NCC(C)C`, -7.13% (inactive).
As to `O=C1NCCC/C1=N\Nc1ccc(Br)cc1`, the “inhibition” value is -6.4% (inactive).
In the case of `CN1CCN(/N=C/c2c3ccccc3c(Cl)c3ccccc23)CC1` it was 7.76% (inactive); in that of `COc1ccccc1N1CCN(c2ccc(-c3ccccc3)nn2)CC1`, 2.99% (inactive); in that of `COc1cc(C)ccc1OCCOc1c(C)cc(Cl)cc1Cl`, 14.7% (inactive).
In the case of `O=c1oc(-c2ccccc2[N+](=O)[O-])nc2ccccc12` it was 4.79% (inactive); in that of `Cc1noc2ncnc(Sc3ccc(Cl)cc3)c12`, -1.06% (inactive); in that of `O/N=C/c1cn(-c2ccc(Cl)cc2)nn1`, -16.6% (inactive).
The result for `CN1CCN(c2ccc(C(=O)c3cn(-c4ccc(F)c(Cl)c4)nn3)cc2)CC1` reads 3.46% (inactive); that for `Cc1ccc(Cl)cc1NC(=O)CN1CCN(S(=O)(=O)N2CCOCC2)CC1`, 0.89% (inactive); that for `Cc1ccc2[nH]c3c(c2c1)CN(C(=O)CN1CCN(c2ccccn2)CC1)CC3`, 10.3% (inactive).
Turning to `COc1cc(CNC(=O)CCCCCCC(C)C)ccc1O`, the “inhibition” value is 22.9% (inactive).
In the case of `CCCCNC(=O)Nc1nnc(-c2ccc(OCC)cc2)o1` it was 4.04% (inactive).
In the case of `CN(C)C=Nc1ccc2nn(-c3ccccc3)nc2c1` it was -12.8% (inactive).
The result for `O=C(Nc1ccc(Cl)cc1)N(Cc1nc2ccccc2c(=O)[nH]1)Cc1cccs1` reads -0.82% (inactive).
As to `CCOc1ccc(N/C(C)=C/C(=O)c2ccc3c(c2)OCCO3)cc1`, the “inhibition” value was -1.38% (inactive).
`Cc1[nH]nc(SCC(=O)NCc2ccccc2)c1[N+](=O)[O-]`: the “inhibition” value was 3.69% (inactive).
The result for `CCC(C)n1c(NC(=O)c2ccccc2)c(C#N)c2nc3ccccc3nc21` (stereo not drawn) reads 8.82% (inactive).
The result for `COc1ccc(-c2oc3ccc(-c4ccc(OC)nc4)cc3c2C#CC2(O)CCCCC2)cc1` reads 7.76% (inactive); that for `Cc1cc(=O)oc2cc(OC(=O)C3CCN(C(=O)c4ccc(F)cc4)CC3)ccc12`, -1.62% (inactive); that for `CC12CN3CCN(CC(C3)/C1=N\NC(=O)Nc1cccc(Cl)c1)C2`, 5.72% (inactive).
On to `Cc1ccccc1-c1nc(CN2CCC(C(=O)NCCC3=CCCCC3)CC2)c(C)o1`, for which the “inhibition” value is 4.01% (inactive).
`Cc1ccc2nc(SCC(=O)Nc3ccc4c(c3)CCC4)[nH]c2c1`: the “inhibition” value was 5.82% (inactive).
The result for `CCCc1cc2c(cc1NC(=O)c1ccccc1Cl)OCO2` reads 7.35% (inactive); that for `Cc1sc2nc3c4ccccc4c(NCc4ccco4)nn3c(=O)c2c1C`, -4.52% (inactive); that for `Cc1ccc(C2CN(C)C3(C(=O)Nc4ccccc43)C23COc2ccccc2C3=O)cc1` (stereo not drawn), -10.1% (inactive).
The result for `CCOc1ccc(N=c2scc(-c3ccccc3)n2CCO)cc1` reads -0.96% (inactive); that for `CC1(C)OC(=O)C(=NNc2ccc(Cl)cc2)C(=O)O1`, 9.09% (inactive); that for `Cc1cccc(CSc2nc3c(c(-c4cccs4)c2C#N)CN(C)CC3)c1`, 5.32% (inactive).
The result for `CC1(C)CC(=O)c2c(O)cc(OCc3ccc(Br)cc3)cc2O1` reads 27.8% (inactive); that for `COC(=O)C(Cc1ccc(OC(=O)c2ccc(C(F)(F)F)cc2)cc1)N1Cc2ccccc2C1=O` (stereo not drawn), 5.41% (inactive); that for `O=C(CNC(=O)c1ccc(Cl)cc1)c1ccc(Cl)cc1`, 4.82% (inactive).
Regarding `Cc1ccsc1/C=N/Nc1ccc(F)cc1F`, the “inhibition” value is -13.4% (inactive).
`CCOC(=O)c1ccc(N=Cc2nc3ccccc3n2C)cc1`: the “inhibition” value is -0.5% (inactive).
In the case of `CC1(C)CC(=O)c2cc(C(=O)NNc3ccccc3)c(=O)n(-c3ccccc3)c2C1` it was 1.32% (inactive); in that of `Cn1cnnc1SCc1ccc(-c2ccc(Br)cc2)o1`, 3.16% (inactive).
The result for `O=C(Nc1ccc(CN2CCOCC2)cc1)c1ccc(-c2cc(Cl)ccc2Cl)o1` reads 13.3% (inactive); that for `CCOC(=O)c1ccc(N=C2S/C(=C\c3cc(C)n(-c4cccnc4)c3C)C(=O)N2C)cc1`, -1.19% (inactive).
In the case of `O=C(COC(=O)C1CC2CCCC(C1)C2=O)NNC(=O)c1ccccc1F` (stereo not drawn) it was 6.77% (inactive); in that of `C(=C\c1ccccc1)/C=N/Nc1nc2ccccc2s1`, 16.2% (inactive).
In the case of `CC1(c2ccc(Cl)c(Cl)c2)NC(=S)N2C1NC(=S)N2c1ccccc1` (stereo not drawn), the “inhibition” value is 8.16% (inactive).
The result for `CC(=O)Oc1c(C)cc(Cl)cc1C(=O)Nc1ccc([N+](=O)[O-])cc1Cl` reads -3.94% (inactive); that for `CCCc1nc2oc(C(=O)OCC)c(N)c2c2c1COC(C)(C)C2`, 9.84% (inactive); that for `O=C1c2ccccc2C(=O)N1Nc1ccccc1`, -0.14% (inactive).
The result for `CCc1noc(C)c1C(=O)Nc1nc(-c2ccc(F)cc2)c(C)s1` reads -3.73% (inactive); that for `COc1ccc(-c2nc(NC(=O)c3[nH]c(C)c(C(C)=O)c3C)sc2C)cc1`, 0.11% (inactive).
The result for `CCOC(=O)c1ccc(Nc2cc3ccccc3c(=O)[nH]2)cc1` reads 5.75% (inactive).
With `CCCCOP(=O)(OCCCC)C(Nc1ccc(C(=O)OCC)cc1)c1ccncc1` (stereo not drawn), the “inhibition” value is 7.49% (inactive).
The result for `Cc1ccc(C)c2nc(N3CCCC3)c(C#N)cc12` reads 1.81% (inactive).
The result for `N=c1c(C(=O)NC2CCCCC2)cc2c(=O)n3ccccc3nc2n1Cc1ccc(F)cc1` reads -0.07% (inactive).
